From PubChem BioAssay
Shiga inhibitor = Shiga toxin inhibition. Vero cells, Shiga toxin protein synthesis inhibition reporter. inhibition, % at 38.7 µM. hit rate 9.2% among 290,000. AID 2315; in the data active = inhibition mostly above about 28%, no sharp cut-off; inactive = mostly below about 43%; also: 0% is about no effect
CHX counter = counter-screen for Shiga toxin inhibitors: cycloheximide protein synthesis inhibition | cell reporter, cycloheximide protein synthesis inhibition counterscreen | max response, % | hit rate 12% among 300,000 | AID 2314; in the data active = max response mostly above about 13%, no sharp cut-off; inactive = mostly below about 14%; also: read at 38.3 µM for the half of the compounds with a filed dose; 0% is about no effect
SARS PLP yeast = SARS-CoV PLP inhibition in yeast; S. cerevisiae expressing SARS-CoV PLpro, growth rescue; Potency, µM (series often up to 32.9 µM), for inactives: at the highest dose activity, positive = growth rescue, most hits filed as activators; hit rate 0.19% among 330,000; AID 485353; calls by dose curve; also: potency is read from the fitted curve at half-maximal effect; 0% is about no effect; nearly all actives have a fitted effect of over 55% in size
AmpC inh no detg = blocks E. coli AmpC beta-lactamase in detergent-free assay | P00811 | AmpC nitrocefin hydrolysis, absorbance 480 nm, 0.0001% Triton | hit rate 0.52% among 330,000 | Potency, µM (top dose mostly 57.1 µM), without a hit: at the top dose activity change, negative = inhibition, hits mostly inhibitors;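 also: potency is read from the fitted curve at half-maximal effect; plate controls were no compound for no effect and no enzyme for full effect; nearly all actives have a fitted effect of over 20% in size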
Target sequence (P00811 whole entry, looked up): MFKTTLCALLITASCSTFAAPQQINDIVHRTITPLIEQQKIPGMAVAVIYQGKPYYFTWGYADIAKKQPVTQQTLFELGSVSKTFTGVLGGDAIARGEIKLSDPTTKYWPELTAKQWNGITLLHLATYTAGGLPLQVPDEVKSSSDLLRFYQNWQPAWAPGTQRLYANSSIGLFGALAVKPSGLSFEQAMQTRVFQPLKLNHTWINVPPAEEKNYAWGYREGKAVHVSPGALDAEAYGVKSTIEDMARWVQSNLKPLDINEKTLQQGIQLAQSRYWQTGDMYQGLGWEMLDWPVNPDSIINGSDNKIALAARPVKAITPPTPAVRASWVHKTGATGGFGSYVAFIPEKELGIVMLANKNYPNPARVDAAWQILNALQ
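AmpC (5.3 nM in the dispensed reagent) in 20 mM phosphate pH 7.0 with 0.01% (detergent screen) or 0.0001% Triton X-100 was preincubated with compounds for 15 min at room temperature. Nitrocefin was then added from an 800 uM solution, and hydrolysis was followed at 480 nm.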
AmpC detergent = AmpC beta-lactamase inhibition with detergent present. AmpC hydrolysis of nitrocefin, absorbance 480 nm, 0.01% Triton. hit rate 0.041% among 370,000. Potency, µM (top dose mostly 114 µM), for the others: at the top dose activity change, negative = inhibition, most hits filed as inhibitors;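 also: potency is read from the fitted curve at half-maximal effect; 0% = no-compound wells and -100% = no-enzyme wells; nearly all actives have a fitted effect of over 25% in size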
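20 mM phosphate pH 7.0 + 0.01% (detergent screen) or 0.0001% Triton X-100; 5.3 nM AmpC reagent; cpd preinc 15 min RT; nitrocefin (800 uM stock) to start; A480 q20 s × 4 min; Activity was normalised to no-enzyme and no-compound control wells.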
AMA1-RON2 inh = inhibitors of Plasmodium falciparum AMA1-RON2 interaction. AlphaScreen AMA1-biotinylated RON2 peptide binding. Potency, µM (titrated, usually from 58.2 µM), for the others: at the highest dose activity change, negative = inhibition, usual class: inhibitors. hit rate 0.2% among 360,000. AID 720542;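 also: potency is read from the fitted curve at half-maximal effect; 0% = vehicle wells and -100% = peptide control; nearly all actives have a fitted effect of over 45% in size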
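AMA1 (3D7) with his tag at 25 nM final met compounds first, then biotinylated RON2 peptide at 25 nM; detection used donor plus acceptor beads, 10 µg/mL apiece, read by AlphaScreen after 30 min at room temperature.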
Active calls of the source: *; ? = inconclusive; . = no result given; [ ] = dose if it differs, or a comment. Only a selection was taken, and hits are over-represented in it overall. Unless noted, calls follow the shape of the dose curve; as a rule, active = well fitted curve in the direction sought with a large enough effect; inconclusive = small, poorly fitted or top-dose-only effect, or another doubt; inactive = no such curve, though single readings can be large; an effect the other way counts as inactive or inconclusive.

SMILES	Shiga inhibitor	CHX counter	SARS PLP yeast	AmpC inh no detg	AmpC detergent	AMA1-RON2 inh
CC1CCN(c2ccc(C(=O)NCc3ccco3)cc2[N+](=O)[O-])CC1	54.2*	22.0*	-56.9%	-27.9%	3.5%	0.1%[2.32 µM]
COc1cc(/C=N/Nc2nc(C)cc(C)n2)ccc1OC(=O)c1ccco1	-6.7	8.0	5.9%	-0.6%	-9.8%	29.5%
CCCc1cc(C(=O)NNC(=S)Nc2cccc(C)c2)cs1	40.3*	31.0*	-2.2%	-25.0%	0.4%	25.3%
COc1cccc(NC(=O)c2cc([N+](=O)[O-])ccc2N2CCN(C)CC2)c1	24.1	1.0	0.3%	-0.7%	0.9%	11.8%
CCC(=O)N1CCC(C)(C(=O)Nc2nccc3ccccc23)C1 (stereo not drawn)	.	.	.	.	.	0.4%
CC(=O)NCC1COc2ccccc2O1 (stereo not drawn)	24.3	-0.3	0.3%	-3.5%	-0.6%	-1.9%
Cc1nc(N)nc(N/N=C/c2ccccc2)n1	40.7*	14.0*	-0.8%	-6.1%	-6.0%	77.5%
CN(CC(=O)Nc1ccccc1Br)C(=O)CNC(=O)C1CCCCC1	.	.	6.8%	3.7%	5.6%	-6.4%
COc1ccc(Cl)cc1NS(=O)(=O)c1cccc(C(=O)N2CC(C)OC(C)C2)c1 (stereo not drawn)	.	.	-0.7%	108.9%	1.4%	-6.9%
CCOC(=O)c1cnc(SCc2nc(N)nc(Nc3ccccc3OC)n2)nc1N	-6.3	-1.9	4.7%	2.0%	-0.7%	.
CCc1cc(C(=O)Nc2ncccc2O)sc1C	55.2*	36.5*	-0.1%	1.3%	7.0%	53.7%
COc1cccc(CNC(=O)CC(NC(=O)c2ccccc2)c2ccccc2)c1 (stereo not drawn)	.	.	-9.5%	-17.8%	?	-8.8%
CCCNC(=O)N1CCN(C(c2ccccc2)c2ccccc2)CC1	-25.3	2.4	-1.8%	82.5%	-0.6%	-6.7%
COc1ccc(OS(=O)(=O)Cc2ccccc2)cc1	41.1*	20.4*	-1.3%	-21.7%	-7.9%	3.9%
Cc1ccc(C(C)C)c(OCc2nc(-c3nonc3N)no2)c1	100.9*	28.1*	-11.8%	-50.2%	-15.6%	2.5%
O=C(CSc1nnc(COc2ccccc2F)n1-c1ccccc1)NCc1ccco1	53.2*	19.4*	8.2%	38.6%	1.1%	7.1%
O=C(Nc1ccccc1)Nc1ccncc1	57.3*	14.7	0.2%	-6.5%	3.5%	6.8%
Cc1cc(Cl)ccc1OCc1nnc(-c2ccccc2C)o1	.	.	1.7%	-15.3%	-5.1%	24.5%
O=C(NCc1ccco1)c1ccc(N2CCCCC2)c([N+](=O)[O-])c1	41.4*	20.1*	-35.7%	-36.1%	-2.4%	1.4%
COc1ccc(NC(=O)CN(C)S(=O)(=O)c2ccc(Br)s2)cc1	23.5	9.8	1.7%	4.4%	6.3%	-8.1%
COc1ccc2cc(C(=O)C3CCCN(C(=O)c4csnn4)C3)ccc2c1 (stereo not drawn)	1.1	9.4	-2.1%	62.8%	9.3%	-5.5%
Cc1cccc(OCC(=O)Nc2cccc3nsnc23)c1	-9.1	1.1	-3.4%	-22.8%	-8.9%	19.7%
CCn1c(SCC(=O)NCc2ccco2)nc2ccccc2c1=O	-4.7	-1.5	-1.1%	-31.1%	0.5%	-1.5%
CCOc1ccc(NC(=O)N2CCC(c3ccc(C)cc3)C2)cc1 (stereo not drawn)	29.9	18.0*	0.2%	-15.0%	2.3%	4.1%
Cc1ccc(-c2nn(-c3ccccc3)cc2/C=N/O)cc1	16.6	0.7	-6.0%	-17.4%	10.9%	-3.7%
SMILES	Shiga inhibitor	CHX counter	SARS PLP yeast	AmpC inh no detg	AmpC detergent	AMA1-RON2 inh
COc1ccc(NS(=O)(=O)c2cccc(-c3nnc(-c4ccccc4)o3)c2)cc1	56.6*	14.8*	-11.5%	-5.7%	-0.8%	-18.1%
COC(=O)c1ccccc1-c1ccc(/C=N/NC(N)=O)o1	9.4	-0.5	2.3%	-12.1%	6.3%	-23.0%
O=C(Nc1ccc(OCC(F)(F)C(F)F)c(C(F)(F)F)c1)c1ccccc1O	52.1*	20.7*	-38.3%	-35.1%	-5.4%	2.2%
CC(C)CC(N)c1csc(Nc2ccc(C(=O)N(C)Cc3ccccc3)cn2)n1 (stereo not drawn)	.	.	.	.	.	60.1%
Cc1ccc2nc(NC(=O)c3ccc(Cn4cc(Cl)cn4)o3)sc2c1	43.4	32.8*	7.2%	-21.4%	-15.2%	7.1%
CCN(CC)c1ccc(NC(=O)c2sc3nc4c(cc3c2N)CN(C)CC4)cc1	.	.	.	.	-1.2%	.
Clc1ccc(-c2nnc(-c3ccccc3)nc2-c2c[nH]c3ccccc23)cc1	24.3	2.1	-0.2%	-15.2%	-8.0%	-5.9%
